From PubChem BioAssay AID1159580 (chemical genetic matrix, 2015)
Values joined by “and” are separate entries in the source; they are usually repeats but may differ in a detail not shown here. Equal values may be shown once. Among all 5,500 compounds or so, about 2,000 (36%) were called active. Inconclusive results (about 18%) are left out. No stated cut-off is given here; in the data, active means normalized growth mostly below about 0.91 (no sharp cut-off); inconclusive means no clear call, values can overlap the other calls; inactive means mostly above about 0.92. Some of the results follow.

Test: chemical genetic growth profiling, strain panel (AID 1159580);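 further: tested at 20 µM; growth read once vehicle control cultures reached saturation at 30 °C; 1 = growth at the plate median or of vehicle wells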
Conditions: S. cerevisiae deletion strains, growth OD

Measured: normalized growth

O=NN(CCCl)C(=O)NCCCl
0.928 (inactive) and 0.341 (active): locus YJL095W, strain BCK1, stronger effect = lower value
inactive: locus YAL021C, strain ccr4, stronger effect = lower value 0.923 | locus YAL026C, strain drs2, stronger effect = lower value 0.955 | locus YAL030W, strain snc1, stronger effect = lower value 0.958 | locus YAL040C, strain CLN3, stronger effect = lower value 0.974 | locus YBL061C, strain skt5, stronger effect = lower value 0.942 | locus YBR009C, strain hhf1, stronger effect = lower value 0.912 | locus YBR021W, strain FUR4, stronger effect = lower value 0.954 | locus YBR023C, strain chs3, stronger effect = lower value 0.942 | locus YBR171W, strain sec66, stronger effect = lower value 0.92 | locus YBR229C, strain ROT2, stronger effect = lower value 0.986 | locus YCL029C, strain bik1, stronger effect = lower value 0.995 | locus YCL069W, strain vba3, stronger effect = lower value 0.962 | locus YCR088W, strain abp1, stronger effect = lower value 0.958 | locus YDL005C, strain med2, stronger effect = lower value 0.958 | locus YDL035C, strain GPR1, stronger effect = lower value 0.909 | locus YDL040C, strain nat1, stronger effect = lower value 0.959 | locus YDL074C, strain BRE1, stronger effect = lower value 0.93 | locus YDL101C, strain DUN1, stronger effect = lower value 0.964 | locus YDL134C, strain PPH21, stronger effect = lower value 0.979 | locus YDL185W, strain tfp1, stronger effect = lower value 0.98 | locus YDL192W, strain arf1, stronger effect = lower value 0.976 | locus YDR001C, strain nth1, stronger effect = lower value 0.96 | locus YDR069C, strain doa4, stronger effect = lower value 0.95 | locus YDR101C, strain arx1, stronger effect = lower value 0.994 | locus YDR137W, strain rgp1, stronger effect = lower value 0.943 | locus YDR150W, strain NUM1, stronger effect = lower value 1.01 and 0.989 | locus YDR162C, strain NBP2, stronger effect = lower value 0.988 | locus YDR195W, strain ref2 0.997 | locus YDR297W, strain sur2, stronger effect = lower value 0.965 | locus YDR318W, strain mcm21, stronger effect = lower value 0.966 | locus YDR335W, strain msn5, stronger effect = lower value 0.96 | locus YDR388W, stronger effect = lower value 0.983 | locus YEL037C, strain rad23, stronger effect = lower value 0.94 | locus YEL061C, strain CIN8 (second series), stronger effect = lower value 0.952 | locus YEL061C, strain CIN8, stronger effect = lower value 1.04 | locus YER002W, strain NOP16, stronger effect = lower value 1.02 | locus YER110C, stronger effect = lower value 0.986 | locus YER111C, strain swi4, stronger effect = lower value 0.958 | locus YER155C, strain BEM2, stronger effect = lower value 1 | locus YER167W, strain BCK2, stronger effect = lower value 1.02 | locus YGL086W, strain mad1, stronger effect = lower value 0.956 | locus YGL167C, strain pmr1, stronger effect = lower value 0.959 | locus YGL173C, strain kem1, stronger effect = lower value 0.922 | locus YGL227W, strain vid30, stronger effect = lower value 0.925 | locus YGL248W, strain PDE1, stronger effect = lower value 0.943 | locus YGL253W, strain hxk2, stronger effect = lower value 0.985 | locus YGR078C, strain PAC10, stronger effect = lower value 0.991 | locus YGR229C, strain SMI1, stronger effect = lower value 0.823 | locus YGR252W, strain gcn5, stronger effect = lower value 0.777 | locus YHR027C, strain rpn1, stronger effect = lower value 0.948 | locus YHR079C, strain IRE1 (second series), stronger effect = lower value 0.988 | locus YHR094C, strain hxt1, stronger effect = lower value 0.994 | locus YHR129C, strain ARP1, stronger effect = lower value 0.991 | locus YHR200W, strain rpn10, stronger effect = lower value 0.958 | locus YIL066C, strain RNR3, stronger effect = lower value 0.994 | locus YIL073C, strain SPO22, stronger effect = lower value 0.928 | locus YIR030C, strain dcg1, stronger effect = lower value 0.991 | locus YJL092W, strain hpr5, stronger effect = lower value 0.922 | locus YJL095W, strain BCK1 (second series), stronger effect = lower value 0.963 | locus YJL115W, strain asf1, stronger effect = lower value 0.923 | locus YJL134W, strain LCB3, stronger effect = lower value 0.997 | locus YJL154C, strain vps35, stronger effect = lower value 0.975 | locus YJL166W, strain qcr8, stronger effect = lower value 0.923 | locus YJL168C, strain set2, stronger effect = lower value 1 | locus YJL187C, strain SWE1 (second series), stronger effect = lower value 1 | locus YJL187C, strain SWE1, stronger effect = lower value 0.944 | locus YJR075W, strain HOC1, stronger effect = lower value 0.995 | locus YKL068W, stronger effect = lower value 0.997 | locus YKL085W, strain MDH1 (second series), stronger effect = lower value 0.994 | locus YKL085W, strain MDH1, stronger effect = lower value 0.994 | locus YKL190W, strain CNB1, stronger effect = lower value 1.03 | locus YKR001C, strain vps1, stronger effect = lower value 0.904 | locus YKR026C, strain gcn3, stronger effect = lower value 0.983 | locus YKR091W, strain srl3, stronger effect = lower value 0.975 | locus YLL001W, strain dnm1, stronger effect = lower value 0.963 | locus YLL026W, stronger effect = lower value 0.973 | locus YLL041C, strain sdh2, stronger effect = lower value 0.957 | locus YLR027C, strain aat2, stronger effect = lower value 0.934 | locus YLR039C, strain RIC1, stronger effect = lower value 1.08 | locus YLR058C, strain SHM2, stronger effect = lower value 0.984 | locus YLR102C, strain apc9, stronger effect = lower value 0.99 | locus YLR258W, strain gsy2, stronger effect = lower value 0.965 | locus YLR262C, strain YPT6 (second series), stronger effect = lower value 0.939 | locus YLR262C, strain YPT6, stronger effect = lower value 0.988 | locus YLR268W, strain sec22, stronger effect = lower value 0.957 | locus YLR330W, strain CHS5, stronger effect = lower value 0.989 | locus YLR342W, strain FKS1 (second series), stronger effect = lower value 0.967 | locus YLR342W, strain FKS1, stronger effect = lower value 0.958 | locus YLR370C, strain arc18, stronger effect = lower value 0.972 | locus YLR371W, strain rom2, stronger effect = lower value 0.972 | locus YLR384C, strain iki3, stronger effect = lower value 0.96 | locus YML016C, strain PPZ1, stronger effect = lower value 0.989 | locus YML032C, strain rad52, stronger effect = lower value 0.915 | locus YML124C, strain tub3, stronger effect = lower value 0.997 | locus YMR078C, strain ctf18, stronger effect = lower value 0.98 | locus YMR125W, strain sto1, stronger effect = lower value 0.961 | locus YMR129W, stronger effect = lower value 0.967 | locus YMR205C, strain PFK2, stronger effect = lower value 0.878 | locus YMR223W, strain ubp8, stronger effect = lower value 0.918 | locus YMR231W, strain pep5, stronger effect = lower value 0.973 | locus YMR263W, strain SAP30, stronger effect = lower value 0.948 and 0.997 | locus YMR307W, strain GAS1, stronger effect = lower value 0.781 and 0.985 | locus YNL067W, strain RPL9B, stronger effect = lower value 0.947 | locus YNL175C, strain NOP13, stronger effect = lower value 0.984 | locus YNL197C, strain WHI3, stronger effect = lower value 1.01 | locus YNL209W, strain ssb2, stronger effect = lower value 0.965 | locus YNL224C, strain SQS1, stronger effect = lower value 1 | locus YNL233W, strain BNI4, stronger effect = lower value 0.959 | locus YNL271C, strain bni1, stronger effect = lower value 0.947 | locus YNL307C, strain MCK1, stronger effect = lower value 0.96 | locus YNL322C, strain KRE1, stronger effect = lower value 1 | locus YNR049C, strain mso1, stronger effect = lower value 0.964 | locus YNR052C, strain pop2, stronger effect = lower value 0.994 | locus YOL006C, strain TOP1, stronger effect = lower value 0.789 | locus YOL012C, strain htz1 0.791 | locus YOL147C, strain pex11, stronger effect = lower value 0.981 | locus YOR061W, strain CKA2, stronger effect = lower value 0.996 | locus YOR069W, strain VPS5, stronger effect = lower value 0.996 | locus YOR070C, strain gyp1, stronger effect = lower value 0.968 | locus YOR080W, strain dia2, stronger effect = lower value 0.924 | locus YOR083W, strain WHI5 (second series), stronger effect = lower value 1.01 | locus YOR136W, strain idh2, stronger effect = lower value 0.967 | locus YOR144C, strain elg1, stronger effect = lower value 0.984 | locus YOR265W, strain rbl2, stronger effect = lower value 0.957 | locus YOR290C, strain snf2, stronger effect = lower value 0.872 | locus YOR316C, strain cot1, stronger effect = lower value 0.989 | locus YPL051W, strain arl3, stronger effect = lower value 0.942 | locus YPL055C, strain LGE1, stronger effect = lower value 0.777 | locus YPL078C, strain atp4, stronger effect = lower value 0.918 | locus YPL106C, strain sse1, stronger effect = lower value 1.05 | locus YPL240C, strain hsp82, stronger effect = lower value 0.976 | locus YPR119W, strain clb2, stronger effect = lower value 0.992 | locus YPR141C, strain kar3, stronger effect = lower value 0.991 | locus YPR163C, strain tif3, stronger effect = lower value 0.984 | locus YPR167C, strain met16, stronger effect = lower value 0.991
active: locus YBR231C, strain swc5, stronger effect = lower value 0.604 | locus YBR279W, strain paf1, stronger effect = lower value 0.929 | locus YCL011C, strain gbp2, stronger effect = lower value 0.902 | locus YCL016C, strain dcc1, stronger effect = lower value 0.847 | locus YCL061C, strain MRC1, stronger effect = lower value 0.916 | locus YDR159W, strain sac3, stronger effect = lower value 0.855 | locus YDR334W, strain swr1, stronger effect = lower value 0.876 | locus YDR392W, strain spt3, stronger effect = lower value 0.562 | locus YDR502C, strain sam2, stronger effect = lower value 0.881 | locus YEL003W, strain gim4, stronger effect = lower value 0.803 | locus YER015W, strain faa2, stronger effect = lower value 0.899 | locus YER016W, strain bim1, stronger effect = lower value 0.875 | locus YER155C, strain BEM2 (second series), stronger effect = lower value 0.583 | locus YFR010W, strain ubp6, stronger effect = lower value 0.836 | locus YGL078C, strain dbp3, stronger effect = lower value 0.912 | locus YGL240W, strain doc1, stronger effect = lower value 0.682 | locus YGR135W, strain pre9, stronger effect = lower value 0.846 | locus YHR013C, strain ard1, stronger effect = lower value 0.64 | locus YHR079C, strain IRE1, stronger effect = lower value 0.298 | locus YHR142W, strain chs7, stronger effect = lower value 0.87 | locus YIL125W, strain kgd1, stronger effect = lower value 0.926 | locus YJL129C, strain trk1, stronger effect = lower value 0.759 | locus YJL164C, strain tpk1, stronger effect = lower value 0.878 | locus YJR043C, strain POL32, stronger effect = lower value 0.74 | locus YJR066W, strain TOR1, stronger effect = lower value 0.389 | locus YKL009W, strain mrt4, stronger effect = lower value 0.851 | locus YKL160W, strain elf1, stronger effect = lower value 0.86 | locus YLR113W, strain HOG1, stronger effect = lower value 0.312 | locus YLR221C, strain rsa3, stronger effect = lower value 0.851 | locus YLR320W, strain mms22, stronger effect = lower value 0.589 | locus YLR357W, strain rsc2, stronger effect = lower value 0.813 | locus YLR418C, strain cdc73, stronger effect = lower value 0.601 | locus YML120C, strain ndi1, stronger effect = lower value 0.852 | locus YMR058W, strain fet3, stronger effect = lower value 0.878 | locus YNL071W, strain lat1, stronger effect = lower value 0.914 | locus YNL183C, strain NPR1, stronger effect = lower value 0.368 | locus YNL248C, strain rpa49, stronger effect = lower value 0.763 | locus YNL250W, strain rad50, stronger effect = lower value 0.852 | locus YNL298W, strain CLA4, stronger effect = lower value 0.888 | locus YNL322C, strain KRE1 (second series), stronger effect = lower value 0.764 | locus YOR001W, strain rrp6, stronger effect = lower value 0.751 | locus YOR083W, strain WHI5, stronger effect = lower value 0.844 | locus YOR106W, strain vam3, stronger effect = lower value 0.786 | locus YOR184W, strain ser1, stronger effect = lower value 0.783 | locus YOR231W, strain MKK1, stronger effect = lower value 0.295 | locus YOR270C, strain vph1, stronger effect = lower value 0.638 | locus YPL256C, strain CLN2, stronger effect = lower value 0.352 | strain wtn01, stronger effect = lower value 0.853
1.03 (inactive) and 0.315 (active): locus YHR030C, strain SLT2, stronger effect = lower value
